Screens deposited in PubChem by Center for Chemical Genomics, University of Michigan.
This is a sample that favours compounds with a hit; in the whole collection about 0.86% have one here.
TAR Tat displ = HIV-1 TAR-Tat binding disruption. AID 1259389. actives 0.6% (n = 100,000). z-score (test concentration not listed). HIV-1 TAR RNA, Tat peptide displacement FRET; hits give high values; active means z-score of 3 or more in at least 2 runs
CDC25B-CDK2 inh = human CDC25B-CDK2/CyclinA binding inhibition; HTRF CDC25B-CDK2/CyclinA binding, anti-His/anti-Flag; hits give high values; z-score (test concentration not listed); actives 0.72% (n = 94,000); in the data active means z-score above about 3.2
Large screens that a line does not name were inactive.

Cc1nc(-c2ccc(C)c(S(=O)(=O)Nc3ccc(Cl)cc3)c2)cs1	none (no result: CDC25B-CDK2 inh)
O=c1cc(-c2cc(O)c(O)c(O)c2)oc2cc(O)cc(O)c12	TAR Tat displ 10 (no result: CDC25B-CDK2 inh)
O=c1[nH]c2ccc(NCC#Cc3ccccc3)cc2[nH]1	none
O=C(CN1C(=O)c2cccc3cccc1c23)NCc1ccccn1	none
COc1ccc(NC(=O)Nc2cn(C)c(=O)c3ccccc23)cc1Cl	none (no result: CDC25B-CDK2 inh)
O=C(COc1ccc(Cl)cc1)OCc1cc(=O)n2c3c(sc2n1)CCCC3	none (no result: CDC25B-CDK2 inh)
C=CCN1C=C(OC(=O)c2ccccc2)c2ccccc2S1(=O)=O	none
CCOc1cc(C2CC(=O)N3CN(c4ccc(CC)cc4)CSC3=C2C#N)ccc1O (stereo not given)	TAR Tat displ 23.7
Cc1cc(OCc2cc(=O)n3c(-c4ccccc4)csc3n2)ccc1Cl	none
COc1ccc(C2CC(=O)N3CN(Cc4ccccc4)CSC3=C2C#N)c(OC)c1 (stereo not given)	CDC25B-CDK2 inh 4.5
COc1ccc(Cn2c(CO)cnc2SCc2ccc(Cl)cc2)cc1	none (no result: CDC25B-CDK2 inh)
CC(=O)N1CCN(CCn2c(C)c3c(=O)n(-c4nc5ccccc5s4)[nH]c3cc2=O)CC1	none
Cc1cc(C)n(-c2nc3c(c(=O)n2CC(N)=O)CCCC3)n1	TAR Tat displ 12 (no result: CDC25B-CDK2 inh)
CC(=O)N1N=C(c2ccco2)OC1c1ccc(-c2ccccc2)cc1 (stereo not given)	none (no result: CDC25B-CDK2 inh)
O=C(O)CSCC(=O)Nc1nc(SCc2ccc(Cl)cc2)n[nH]1	CDC25B-CDK2 inh 6.97 (no result: TAR Tat displ)
CCOC(=O)/C=C/C(=O)O	none (no result: TAR Tat displ)
O=C1c2cccc3c(SCCO)ccc(c23)C(=O)N1CCc1ccccn1	CDC25B-CDK2 inh 7.8 (no result: TAR Tat displ)
COC(=O)c1ccncc1C(=O)O	none (no result: TAR Tat displ)
O=C1c2ccccc2-c2onc3c(N4CCOCC4)cc(NCCO)c1c23	none
CCCc1ccc(-c2ccc(C(N)=O)cc2)cc1	none (no result: TAR Tat displ)
COc1cc(C)c2c(c1C=O)Oc1c(c(C)c(O)c3c1C(O)OC3=O)OC2=O (stereo not given)	none (no result: CDC25B-CDK2 inh)
CCCCNC(=O)c1cccn1-c1nnc(N2CCCCC2)s1	none (no result: CDC25B-CDK2 inh)
COC(=O)c1c(SC)nc2ccccc2c1OC	none (no result: CDC25B-CDK2 inh)
COc1ccc(Cn2cc(C(=O)c3ccc(OC)cc3)c(=O)c3cc(OC)c(OC)cc32)cc1	none
CCN(CC)C1=C(C(=O)c2ccccc2)N(CC(N)=O)S(=O)(=O)c2ccccc21	none
O=c1cc(Nc2ccc3c4c(cccc24)CC3)[nH]c(=O)[nH]1	none (no result: TAR Tat displ)
COc1ccc(Br)cc1C1CC(=O)N2CN(Cc3ccccc3)CSC2=C1C#N (stereo not given)	CDC25B-CDK2 inh 3.2
O=C(NCc1ccc2c(c1)OCO2)c1ccc2nc(-c3ccco3)c(-c3ccco3)nc2c1	TAR Tat displ 60 (no result: CDC25B-CDK2 inh)
COc1cc2c(cc1NC(=O)NC1CCCCC1)oc1ccccc12	none (no result: TAR Tat displ)
CSc1ccc(CNC(=O)c2ccc(Cn3c(=O)c4cccn4c4cccnc43)cc2)cc1	none (no result: CDC25B-CDK2 inh)
Cc1ccc(C)c(N2CCN(c3c(-c4ccc(C)c(C)c4)c(=O)c3=O)CC2)c1	TAR Tat displ 13 (no result: CDC25B-CDK2 inh)
CC(C)C[C@H](C(=O)O)N1Cc2ccccc2C1=O	none
Nc1nc2ccccc2n1Cc1ccccc1Cl	none (no result: TAR Tat displ)
CCOC(=O)c1c(N)n(-c2ccc(C)c(C)c2)c2nc3ccccc3nc12	none
O=C(Nc1ccc(S(=O)(=O)Nc2ncccn2)cc1)c1nn(-c2ccccc2)ccc1=O	none
Cc1ccc(-n2c(C)c3c(C)nn4cc(C)cc4c3c2C)cc1	none (no result: TAR Tat displ)
Cc1ccnc(Nc2nc(-c3ccc(O)c(O)c3)cs2)c1	TAR Tat displ 10
N#Cc1nc(-c2ccc(S(=O)(=O)N3CCc4ccccc4C3)cc2)oc1NCCCn1ccnc1	CDC25B-CDK2 inh 10.7
CCc1nnc(NC(=O)C(=O)c2cc(C)n(-c3ccc(F)cc3)c2C)s1	none
CCc1nc(-c2csc(S(=O)(=O)Nc3ccc(Cl)cc3F)c2)no1	none (no result: CDC25B-CDK2 inh)
CCOCCCNc1cc(N2CCOCC2)c2noc3c2c1C(=O)c1ccccc1-3	TAR Tat displ 6.83
Cc1ccc(-c2cc3c4c(C)n(C5CCCCC5)c(C)c4c(C)nn3c2)o1	TAR Tat displ 16.6
Cc1ccnc(Nc2nc(-c3ccc(O)cc3)cs2)c1	none
CN(Cc1ccccc1)c1nnc(NC(=O)NCc2ccccc2)s1	TAR Tat displ 8
O=C(NCc1ccccn1)c1ccc(CSc2nc3cccnc3n2Cc2ccccc2)cc1	none (no result: CDC25B-CDK2 inh)
O=c1cc(-c2ccc(O)c(O)c2)oc2cc(O)c([C@@H]3O[C@H](CO)[C@@H](O)[C@H](O)[C@H]3O)c(O)c12	TAR Tat displ 26 (no result: CDC25B-CDK2 inh)
CCOc1cc(C2CC(=O)N3CN(c4ccc(Br)cc4)CSC3=C2C#N)ccc1O (stereo not given)	TAR Tat displ 26.8
C[Si](C)(C)OC(=O)/C=C\C(=O)O[Si](C)(C)C	CDC25B-CDK2 inh 6.07 (no result: TAR Tat displ)
Cc1cc2c(n1-c1ccc(C(=O)O)cc1)CCCC2	none
Cc1oc(-c2ccc(OC(C)C)cc2)nc1Cn1c(=O)cc(C)c2c(C)nn(C)c21	none (no result: CDC25B-CDK2 inh)
COc1ccc2cc3c(N)nn(C(=O)CCS(=O)(=O)c4ccccc4)c3nc2c1	none (no result: TAR Tat displ)
Cc1c(C(=O)O)sc2ncnc(Nc3ccccc3)c12	none (no result: CDC25B-CDK2 inh)
Cc1cc(C)c2c(C)nn(-c3ccc(Cl)cc3)c2n1	none
CN(C)CCNc1oc(-c2ccc(S(=O)(=O)N3CCc4ccccc4C3)cc2)nc1C#N	none
Cc1c2c(=O)n(-c3nc4ccccc4s3)[nH]c2cc(=O)n1Cc1ccc(C(=O)O)cc1	TAR Tat displ 23.9
O=C(Nc1cccc(-c2nc3cccnc3s2)c1)c1ccc2ccccc2n1	none
CC(O)c1nc2ccccc2[nH]1 (stereo not given)	none (no result: TAR Tat displ)
Cn1c2ccccc2n2nc(-c3ccco3)nc12	none (no result: TAR Tat displ)
N#CC1=C2SCN(c3ccc(Br)cc3)CN2C(=O)CC1c1ccccc1F (stereo not given)	CDC25B-CDK2 inh 7.27
CN1C(=O)C(C)(C)c2cc(S(=O)(=O)N(Cc3ccco3)C3CCCCC3)ccc21	none (no result: CDC25B-CDK2 inh)
O=C(CCCc1nc(-c2ccco2)no1)Nc1ccncc1	TAR Tat displ 4.2
COc1ccc(CN2CN(CCN3CCOCC3)CSC2=S)cc1	none
CN1C(=O)c2cc(NC(=O)CCC3CCCC3)ccc2N2CCN=C12	none (no result: CDC25B-CDK2 inh)
O=C(COc1ccccc1)Nc1nn2c(-c3ccco3)nnc2s1	TAR Tat displ 32
N#CC1=C2SCN(Cc3ccccc3)CN2C(=O)CC1c1cccc(Br)c1 (stereo not given)	none
Cc1nc2c3ccccc3n(CC(=O)c3ccc(Br)cc3)c(=O)n2n1	none (no result: TAR Tat displ)
COC(=O)CSc1nnc(CSc2ncccn2)n1-c1ccc(Cl)cc1	none
O=C(c1ccncc1)N(c1ccc2oc(=O)sc2c1)S(=O)(=O)c1cccc2cccnc12	none
N#CC1=C2SCN(C3CCCCC3)CN2C(=O)CC1c1ccc(Cl)cc1 (stereo not given)	none
O=S(=O)(c1ccc2[nH]c3c(c2c1)CCCCC3)N1CCCCC1	TAR Tat displ 3.36 (no result: CDC25B-CDK2 inh)
CCOC(=O)C1CCN(c2c(NC(C)CC)c(=O)c2=O)CC1 (stereo not given)	none
O=c1c2c(nc3cc(-c4ccccc4)[nH]n13)CCCC2	none (no result: TAR Tat displ)
Nc1ncn(CCc2ccccc2)n1	none (no result: CDC25B-CDK2 inh)
Cc1ccc(-c2cc3c4c(C)n(Cc5ccccc5)c(C)c4c(C)nn3c2)o1	none
